In PubChem BioAssay:
For some assays here: Entries with a potency or affinity are not part of this list. Active and inactive are the calls of the source.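 The calls were made as follows, unless noted: active = a fitted half-maximal concentration no higher than twice the top valid tested dose, with signal falling as cells die; inconclusive = flat curve between -70% and -30%, or poor fit; inactive = the rest, including signal rising instead of falling.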

What was measured:
[1] = target: Alpha-bungarotoxin (Bungarus multicinctus) (UniProt P60615); assay: compounds binding labelled alpha-BTX control protein – biochemical, small-molecule microarray, Alexa647 label, 635/667 nm fluorescence, artefact control for SMM control protein annotation, profiling panel (AID 1117); details: alpha-BTX-A647 binding fluorescence, higher = more signal
Sequence of Alpha-bungarotoxin (Bungarus multicinctus) (P60615 whole entry, looked up, the tested form may be a part): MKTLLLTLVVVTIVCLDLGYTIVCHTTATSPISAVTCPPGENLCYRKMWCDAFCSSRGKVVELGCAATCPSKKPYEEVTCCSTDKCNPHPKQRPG

[2] = test system: XIP peptide (Xip251-270) binding; assay: XIP fragment 251-270 binding compounds – biochemical, small-molecule microarray, fluorescence 635/667 nm, 0.1 µg/mL protein, primary screen (AID 1182); details: fluorescent protein binding, 635 nm, higher = more signal, called active from +8 up or from −8 down
[3] = test system: XIP peptide (Xip251-270); assay: compounds binding XIP fragment 251-270 – biochemical, small-molecule microarray, fluorescence 635/667 nm, 0.5 µg/mL protein, primary screen (AID 1183); details: fluorescence 635 nm, higher = more signal
[4] = blood-stage malaria parasite viability loss – strain 3D7, DAPI fluorescence, 100 nL, primary screen (AID 1184);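 also: parasites grown inside human red blood cells in medium with human serum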; details: P. falciparum 3D7 growth, 3 d, higher = more signal
[5] = target: Homeobox protein Hox-A13 (Mus musculus) (UniProt Q62424); assay: disruptors of Hoxa13 oligonucleotide interaction – biochemical, fluorescence polarization, labeled oligonucleotide, primary screen (AID 1185); details: Hoxa13:DNA binding, 15 min, higher = more signal, called active from +8 up or from −8 down
Sequence of Homeobox protein Hox-A13 (Mus musculus) (Q62424 whole entry, looked up): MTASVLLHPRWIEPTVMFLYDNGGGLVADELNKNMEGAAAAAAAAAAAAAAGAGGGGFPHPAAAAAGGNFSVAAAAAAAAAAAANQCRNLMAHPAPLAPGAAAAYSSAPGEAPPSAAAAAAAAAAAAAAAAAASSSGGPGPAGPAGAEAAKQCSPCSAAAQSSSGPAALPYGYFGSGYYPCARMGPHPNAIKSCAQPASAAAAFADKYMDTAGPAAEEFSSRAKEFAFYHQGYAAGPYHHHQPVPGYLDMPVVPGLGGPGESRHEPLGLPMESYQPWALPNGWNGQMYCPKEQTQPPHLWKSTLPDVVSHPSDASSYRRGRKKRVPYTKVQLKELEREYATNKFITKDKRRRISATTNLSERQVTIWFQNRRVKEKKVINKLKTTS

[6] = blockers of DNA damage checkpoint Chk1 activation – imaging, HeLa, hydroxyurea, phospho-Chk1 antibody, percent positive cells, primary screen (AID 1186; call rule not given here); details: hydroxyurea-induced phospho-Chk1 immunofluorescence imaging, higher = more signal
[7] = blockers of DNA damage checkpoint Chk1 activation – imaging, HeLa, hydroxyurea, phospho-Chk1 nuclear intensity, primary screen (AID 1187; call rule not given here); details: hydroxyurea-induced phospho-Chk1 immunofluorescence imaging, higher = more signal
[8] = viability loss in HeLa cells – cell-based, ATP luminescence, cherry-pick samples, cytotoxicity control, dose response (AID 687004); details: ATP luminescence (CellTiter-Glo), 48 h; series mostly up to 26 µM;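 also: 0% = neutral control median and -100% = staurosporine 10 µM control median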

SMILES: O=C(O)[C@H]1C[C@H]2C(=O)N[C@@H](Cc3ccccc3)C(=O)N2[C@H]1c1ccc(O)cc1
- composite z-score [1]: 0.824
- composite z-score [2]: 0.3 (inactive)
- composite z-score [3]: 0.923
- z-score [4]: -0.453
- z-score [5]: -2.68 (inactive)
- z-score [6]: -0.119 (inactive)
- z-score [7]: -0.18 (inactive)

SMILES: CC(C)CCC[C@@H](C)[C@H]1CC[C@@]2(C)C3=C(CC[C@]12C)[C@@]1(C)CC[C@H](OC(=O)CCl)C(C)(C)C1CC3 (some centres not stated)
- composite z-score [1]: 0.587
- composite z-score [2]: 0.133 (inactive)
- composite z-score [3]: 0.174
- z-score [4]: -0.0992
- z-score [5]: -0.128 (inactive)
- z-score [6]: -0.199 (inactive)
- z-score [7]: -0.281 (inactive)

SMILES: COCCOC(=O)N1C(=O)[C@@]2(c3cc(C#CC4(O)CCCCCC4)ccc31)[C@H](c1ccc(O)cc1)N1[C@H](c3ccccc3)[C@H](c3ccccc3)OC(=O)[C@H]1[C@@H]2C(N)=O
- composite z-score [1]: 1.97
- composite z-score [2]: 1.84 (inactive)
- composite z-score [3]: 0.821
- z-score [4]: -0.5
- z-score [5]: -2.38 (inactive)
- z-score [6]: 0.178 (inactive)
- z-score [7]: 0.0653 (inactive)

SMILES: Cc1cc(C)c(NC(=O)C2CCC(=O)N2)c(C)c1 (configuration not stated)
- outcome [8]: inactive

SMILES: COc1cccc(C#Cc2cnc3c(c2)C(=O)N([C@H](C)CO)C[C@@H](C)[C@@H](CN(C)C(=O)C2CCOCC2)O3)c1
- outcome [8]: inactive

SMILES: Cc1cc(C(=O)Nc2ccc3c(c2)C(=O)N(C)[C@@H]2CC[C@@H](CC(=O)N[C@@H](C)c4ccccc4)O[C@@H]2CO3)no1
- outcome [8]: inactive

SMILES: COc1ccc(S(=O)(=O)Nc2ccc3c(c2)C(=O)N([C@H](C)CO)C[C@@H](C)[C@@H](CN(C)C(=O)Nc2ccccc2)O3)cc1
- outcome [8]: inactive

SMILES: O=C(Nc1cccc(F)c1)N[C@H]1CC[C@H](CCNS(=O)(=O)c2cccc(Cl)c2)O[C@@H]1CO
- outcome [8]: inactive

SMILES: CO[C@H]1CN(C)C(=O)c2cc(NS(=O)(=O)c3ccc(C)cc3)ccc2OC[C@@H](C)N(C(=O)NC(C)C)C[C@@H]1C
- outcome [8]: inactive

SMILES: COc1cccc(S(=O)(=O)Nc2ccc3c(c2)[C@@H]2C[C@@H](CC(=O)NCc4cccc(F)c4)O[C@H](CO)[C@@H]2O3)c1
- outcome [8]: inactive

SMILES: CC(C)NC(=O)Nc1ccc2c(c1)CC(=O)N([C@H](C)CO)C[C@@H](C)[C@H](CN(C)Cc1ccc3c(c1)OCO3)O2
- outcome [8]: inactive

SMILES: CC(C)NC(=O)Nc1ccc2c(c1)C(=O)N([C@H](C)CO)C[C@@H](C)[C@H](CN(C)C(=O)Nc1ccccc1)OCCCC[C@@H](C)O2
- outcome [8]: inactive

SMILES: C[C@H](CO)N1C[C@H](C)[C@H](CN(C)CC2CCCCC2)Oc2ccc(NC(=O)Nc3ccc4c(c3)OCO4)cc2C1=O
- outcome [8]: inactive

SMILES: O=C(C[C@@H]1C=C[C@@H](NC(=O)C2CCC2)[C@H](CO)O1)NC1CCC1
- outcome [8]: inactive

SMILES: COc1ccc(-n2cc(CNCCc3nc(C)cc(C)n3)c(-c3ccccc3Cl)n2)cc1
- outcome [8]: inactive

SMILES: CCCNC(=O)N(C)C[C@@H]1Oc2ncc(C#CC3CCCCC3)cc2C(=O)N([C@H](C)CO)C[C@@H]1C
- outcome [8]: inactive

SMILES: Cc1cccc(C)c1NC(=O)C(CCc1ccccc1)N1CCN(CCN(C)C)CC1 (configuration not stated)
- outcome [8]: inactive

SMILES: O=C(Nc1cccc(F)c1)N[C@H]1CC[C@@H](CCNS(=O)(=O)c2cccc(Cl)c2)O[C@@H]1CO
- outcome [8]: inactive

SMILES: C[C@@H]1CN([C@H](C)CO)C(=O)c2cc(NC(=O)Nc3cccc4ccccc34)ccc2O[C@H]1CN(C)C(=O)Nc1ccc(C(F)(F)F)cc1
- outcome [8]: inactive

SMILES: Cc1ccc(C)c(NC(=O)C2CCCN2C(=O)NC2CCCCC2)c1 (configuration not stated)
- outcome [8]: inactive

SMILES: C/C=C/c1ccc([C@H]2[C@@H](C#N)N(S(=O)(=O)c3cccc(F)c3)[C@H]2CO)cc1
- outcome [8]: inactive

SMILES: Cc1cc(C(=O)Nc2ccc3c(c2)C(=O)N(C)[C@H]2CC[C@@H](CC(=O)N[C@@H](C)c4ccccc4)O[C@H]2CO3)no1
- outcome [8]: inactive

SMILES: COc1ccc(NC(=O)N(C)C[C@H]2OCCCC[C@@H](C)Oc3ccc(N(C)C)cc3C(=O)N([C@H](C)CO)C[C@H]2C)cc1
- outcome [8]: inactive

SMILES: C[C@@H]1CCCCO[C@H](CN(C)C(=O)c2ccccc2)[C@@H](C)CN([C@@H](C)CO)C(=O)c2cc(NC(=O)c3ccccc3)ccc2O1
- outcome [8]: inactive

SMILES: CCCNC(=O)N1[C@@H](CO)[C@@H](c2ccc(-c3ccccc3)cc2)[C@@H]1CNC(C)=O
- outcome [8]: inactive

SMILES: CCC(=O)N(C)C[C@H]1Oc2cc(C#CC(C)(C)O)ccc2S(=O)(=O)N([C@H](C)CO)C[C@@H]1C
- outcome [8]: inactive

SMILES: C[C@H]1CN([C@@H](C)CO)S(=O)(=O)c2ccc(C#Cc3cccc(F)c3)cc2O[C@@H]1CN(C)C
- outcome [8]: inactive

SMILES: Cc1ccc(NC(=O)[C@H](C)NC(=O)C2CCN(C(=O)[C@@H](N)CC(C)C)CC2)cc1
- outcome [8]: inactive

SMILES: C[C@@H]1CCCCO[C@@H](CN(C)Cc2ccc3c(c2)OCO3)[C@@H](C)CN([C@H](C)CO)C(=O)c2cc(NS(=O)(=O)c3ccc(F)cc3)ccc2O1
- outcome [8]: inactive
